Only some compounds are listed: those with a hit (about 11% of all), similar ones and a draw of the others.
PI5P4Ka inh = inhibitors of human PI5P4K alpha | max response, % | PI5P4Kalpha enzyme, ADP-Glo luminescence, 60 min; active compounds read low | 330,000 compounds, 1.2% hits | P48426 | AID 652105; active = max response of -50% or lower; inconclusive = between -30% and -50%; inactive = -30% or higher; also: value at the top dose of about 77 µM; % is scaled to controls: 0 for no effect and ±100 for the full control effect
Target sequence (P48426 whole entry, looked up): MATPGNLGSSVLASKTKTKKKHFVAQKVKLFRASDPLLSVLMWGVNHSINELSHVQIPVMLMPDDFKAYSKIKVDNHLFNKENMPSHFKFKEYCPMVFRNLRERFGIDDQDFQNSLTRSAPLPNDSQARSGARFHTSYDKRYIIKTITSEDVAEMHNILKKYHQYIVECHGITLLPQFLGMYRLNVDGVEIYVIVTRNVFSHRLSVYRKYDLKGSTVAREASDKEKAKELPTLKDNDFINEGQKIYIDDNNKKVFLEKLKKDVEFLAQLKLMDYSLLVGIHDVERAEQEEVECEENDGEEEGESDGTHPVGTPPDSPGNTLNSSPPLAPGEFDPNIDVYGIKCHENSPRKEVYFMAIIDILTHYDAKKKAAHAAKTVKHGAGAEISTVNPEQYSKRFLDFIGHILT
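Controls without substrate or without enzyme flank wells where PI5P4Kalpha converts substrate using 5 microM ATP (final). Incubation lasts 60 minutes at room temperature; ADP formed is read by ADP-Glo luminescence.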
L3MBTL1 inh = blocks human L3MBTL1 | Potency, µM (top dose mostly 57.1 µM), without a hit: at the top dose activity, negative = inhibition, usual class: inhibitors | 230,000 compounds, 0.66% hits | AlphaScreen L3MBTL1–H3K9me1 peptide binding | AID 485360; also: potency is read from the fitted curve at half-maximal effect; % is scaled to controls: 0 for no effect and ±100 for the full control effect; nearly all actives have a fitted effect of over 60% in size
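AlphaScreen assay: L3MBTL1 (50 nM final) was preincubated 30 min at room temperature with biotinylated H3(1-15)K9me1 peptide (75 nM final), then 30 min with library compounds; streptavidin donor and nickel chelate acceptor beads (10 ug/mL final) added, 30 min dark.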
JMJD2A Tudor inh = blocks the human JMJD2A Tudor domain; AlphaScreen JMJD2A-Tudor / H3K4me3 peptide binding; Potency, µM (series often up to 114 µM), for inactives: top-dose activity change, negative = inhibition, usual class: inhibitors; 390,000 compounds, 4.4% hits; AID 504339; also: potency is read from the fitted curve at half-maximal effect; % is scaled to controls: 0 for no effect and ±100 for the full control effect; nearly all actives have a fitted effect of over 50% in size
HP1b binding inh = HP1-beta chromodomain-methylated histone interaction inhibition; 390,000 compounds, 0.56% hits; AlphaScreen HP1-beta / biotin-H3K9me3 peptide binding; Potency, µM (series often up to 114 µM), for inactives: at the top dose activity change, negative = inhibition, hits mostly inhibitors; P83916; AID 540317; also: potency is read from the fitted curve at half-maximal effect; nearly all actives have a fitted effect of over 70% in size
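HP1-beta protein (50 nM final) preincubated 30 min at room temperature with biotinylated H3(1-18)K9me3 peptide (50 nM) in PBS pH 7.4, 0.01% Tween-20, then compound added for 30 min. AlphaScreen streptavidin donor/nickel chelate acceptor beads (10 ug/mL final), 30 min dark, luminescence read.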
BAZ2B inh = inhibitors of human BAZ2B bromodomain; AlphaScreen BAZ2B-H3K14Ac peptide displacement; Q9UIF8; Potency, µM (highest dose often 114 µM), inactives show at the highest dose activity change, negative = inhibition, hits mostly inhibitors; 360,000 compounds, 4.4% hits; AID 504333; also: potency is read from the fitted curve at half-maximal effect; % is scaled to controls: 0 for no effect and ±100 for the full control effect; nearly all actives have a fitted effect of over 60% in size
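BAZ2B (50 nM) with biotin-H3(5-23)K14Ac peptide (50 nM) in PBS pH 7.4, 0.01% Tween-20, preformed 30 min, then compound 30 min at room temperature; top concentration 110uM. AlphaScreen streptavidin donor/nickel chelate acceptor beads (10 ug/mL final), 20 min dark, signal read.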
G9a block = G9a (human) methyltransferase inhibition; Q96KQ7; G9a H3K9 monomethylation, AlphaScreen, 2 h; Potency, µM (series often up to 102 µM), without a hit: at the highest dose activity, negative = inhibition, hits mostly inhibitors; 350,000 compounds, 8.8% hits; AID 504332; also: potency is read from the fitted curve at half-maximal effect; % is scaled to controls: 0 for no effect and ±100 for the full control effect; nearly all actives have a fitted effect of over 75% in size
Target sequence (Q96KQ7 913-1193 limits assumed): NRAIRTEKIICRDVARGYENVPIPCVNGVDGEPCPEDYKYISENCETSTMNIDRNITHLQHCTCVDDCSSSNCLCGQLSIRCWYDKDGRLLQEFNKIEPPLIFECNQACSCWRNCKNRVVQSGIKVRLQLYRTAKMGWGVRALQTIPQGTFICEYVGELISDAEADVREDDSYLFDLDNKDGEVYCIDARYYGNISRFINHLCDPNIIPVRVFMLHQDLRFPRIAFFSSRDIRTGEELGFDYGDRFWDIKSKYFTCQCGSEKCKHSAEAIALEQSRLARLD
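Signal arises when biotinylated H3K9 peptide, once monomethylated, bridges streptavidin donor and antibody-captured acceptor beads. Enzyme at 20 nM was preincubated 15 min with test compounds; peptide 500 nM and SAM 20 uM then reacted for 2 h.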
* marks the source's active call; other numbers are inactive results; [ ] = dose if it differs, or a comment. Unless noted, calls follow the shape of the dose curve; as a rule, active = well fitted inhibition curve with a large enough effect; inconclusive = small, poorly fitted or top-dose-only effect; inactive = no such curve, though single readings can be large or run the other way.

How did Cc1ccc(NC(=O)CSc2nc(=O)n(Cc3ccco3)c3c2CCC3)cc1F do in these assays?
JMJD2A Tudor inh: -28%; HP1b binding inh: 5%; BAZ2B inh: -22%; G9a block: -11%[59 µM]

Results for CCc1cc(=O)oc2cc(C)cc(OCc3nn[nH]n3)c12 ?
PI5P4Ka inh: 4; L3MBTL1 inh: 5%; JMJD2A Tudor inh: -3%; HP1b binding inh: 40%; BAZ2B inh: 5%; G9a block: 45µM*

Results for CC(C)C(NC(=O)C12CC3CC(CC(C3)C1)C2)C(=O)NC1=NCCS1 (stereo unspecified) ?
L3MBTL1 inh: -2%; BAZ2B inh: -29%; G9a block: 43%[12.7 µM]

Results for Cc1ccc(-c2noc(-c3ccccc3NC(=O)C3CC(=O)N(c4ccccc4C)C3)n2)cc1 (stereo unspecified) ?
JMJD2A Tudor inh: -13%; HP1b binding inh: 48%; BAZ2B inh: -6%; G9a block: -35%[59 µM]

Results for O=C(O)CC1NC(=S)N(Cc2ccccc2)C1=O (stereo unspecified) ?
PI5P4Ka inh: 4

How did c1nnc(NC2=NCCC2)s1 do in these assays?
PI5P4Ka inh: 1; JMJD2A Tudor inh: 8.9µM*; HP1b binding inh: -6%; BAZ2B inh: -4%; G9a block: inconclusive

How did CC(C)(C)NC(=O)C(c1cccnc1)N(C(=O)c1ccc(Cl)nc1)C1CCCC1 (stereo unspecified) do in these assays?
PI5P4Ka inh: -5; L3MBTL1 inh: inconclusive; JMJD2A Tudor inh: 0%; HP1b binding inh: 24%; BAZ2B inh: 56µM*; G9a block: 2.8µM*

Results for CSc1nnc2n(-c3cccc(C)c3)c(=O)c3c4c(sc3n12)CCCC4 ?
JMJD2A Tudor inh: -9%; HP1b binding inh: 27%; BAZ2B inh: 0%; G9a block: -44%[59 µM]

Results for Cc1ccc(CSc2nnc(CCCCCNC(=O)OC(C)(C)C)o2)cc1 ?
PI5P4Ka inh: 3; L3MBTL1 inh: 22%; JMJD2A Tudor inh: 50%; HP1b binding inh: 112%; BAZ2B inh: 27%; G9a block: inconclusive

Results for CCC(c1nnnn1CCc1ccccc1)N1CCN(C(=O)c2ccco2)CC1 (stereo unspecified) ?
PI5P4Ka inh: 4; L3MBTL1 inh: -3%; JMJD2A Tudor inh: -19%; HP1b binding inh: 24%; BAZ2B inh: 50µM*; G9a block: 50µM*

Results for COc1ccccc1OCC(=O)Nc1sc2c(c1C(N)=O)CCC2 ?
PI5P4Ka inh: inconclusive; L3MBTL1 inh: inconclusive; JMJD2A Tudor inh: inconclusive; HP1b binding inh: 11%

What do the screens show for `Cc1cc(C)c(OCCN(C)C)c(Cl)c1`?
PI5P4Ka inh: -10; L3MBTL1 inh: 10%; JMJD2A Tudor inh: 3.5µM*; HP1b binding inh: inconclusive; BAZ2B inh: 50µM*; G9a block: 11µM*

How did COC(=O)C1=C(C)N(c2ccc(OC)cc2)C(=O)/C1=C\c1cccs1 do in these assays?
PI5P4Ka inh: 1; L3MBTL1 inh: -1%; JMJD2A Tudor inh: inconclusive; HP1b binding inh: 15%; BAZ2B inh: -3%; G9a block: -11%[59 µM]

How did CC[N+]1=CN(c2ccccc2)C(C)=CC1(C)C do in these assays?
PI5P4Ka inh: -1; L3MBTL1 inh: -7%; JMJD2A Tudor inh: inconclusive; HP1b binding inh: -11%; BAZ2B inh: -7%; G9a block: 1.8µM*

Results for COC(=O)c1cc(S(=O)(=O)N2CCCCC2)c[nH]1 ?
PI5P4Ka inh: 14; JMJD2A Tudor inh: 45µM*; HP1b binding inh: inconclusive; BAZ2B inh: -25%; G9a block: 20%[59 µM]

Results for N#C/C(=N\Nc1ccc([N+](=O)[O-])cc1)C(=N)N1CCOCC1 ?
PI5P4Ka inh: -1; L3MBTL1 inh: -12%; JMJD2A Tudor inh: -12%; HP1b binding inh: 24%; BAZ2B inh: -25%

What do the screens show for `CCOc1ccc2c(c1)c(=O)c(C(=O)c1ccccc1)cn2Cc1ccccc1F`?
JMJD2A Tudor inh: -14%; HP1b binding inh: 28%; BAZ2B inh: -2%; G9a block: 7%[59 µM]

Results for O=S(=O)(Nc1cc(O)cc2cccnc12)c1ccc(Cl)s1 ?
JMJD2A Tudor inh: 79µM*

Results for CCCCCn1c(=O)c2ccccc2n2c(=S)[nH]nc12 ?
PI5P4Ka inh: -19; JMJD2A Tudor inh: 6.3µM*; HP1b binding inh: 0%; BAZ2B inh: -33%; G9a block: 1.4µM*

What do the screens show for `CCOc1ccc(N/C=C/C(=O)c2ccccc2)c([N+](=O)[O-])c1`?
PI5P4Ka inh: -4; L3MBTL1 inh: -26%; JMJD2A Tudor inh: inconclusive; HP1b binding inh: inconclusive; BAZ2B inh: inconclusive; G9a block: 8.9µM*

How did COCCCOc1cc(NCc2ccccc2)c2ncn(C(C)C)c2c1 do in these assays?
PI5P4Ka inh: 9; L3MBTL1 inh: -19%; JMJD2A Tudor inh: 56µM*; HP1b binding inh: -34%

What do the screens show for `CC/C(=N\Nc1ccccc1[N+](=O)[O-])c1ccc(O)cc1`?
PI5P4Ka inh: 12; L3MBTL1 inh: 25µM*; JMJD2A Tudor inh: 14µM*; HP1b binding inh: 13µM*; BAZ2B inh: 6.3µM*

Results for CCCSc1ncnc2c1c(-c1ccccc1)cn2-c1ccccc1OC ?
JMJD2A Tudor inh: 1%; HP1b binding inh: 40%; BAZ2B inh: 11%; G9a block: -2%[59 µM]

Results for COc1cc(OC)c(OC)cc1CN1CCc2ccccc2C1 ?
JMJD2A Tudor inh: 56µM*; HP1b binding inh: inconclusive; BAZ2B inh: inconclusive; G9a block: 13µM*

How did C#CCOC(=O)CCCN1C(=O)c2cccc3cccc(c23)C1=O do in these assays?
PI5P4Ka inh: -5

How did COc1ccc(NC(=O)c2cccc(C(=O)Nc3ccc(OC)cc3)n2)cc1 do in these assays?
L3MBTL1 inh: 7%; BAZ2B inh: -19%; G9a block: 71µM*
